The whole screen tested about 16,000 compounds, of which about 5,100 (32%) were called active. Another 25% or so got no clear call; they are omitted. Calls come from the whole dose curve; as a rule, active = well fitted curve in the direction sought with a large enough effect; inconclusive = small, poorly fitted or top-dose-only effect, or effect the other way; inactive = no such curve, though single readings can be large or run the other way. The list shows a part of the results. A structure can be active in one record and inactive in another.
% is set by controls: 0 for no effect and ±100 for the full control effect.

The target in this experiment is Cytochrome P450 3A4 (Homo sapiens) (UniProt P08684). Put plainly: Cytochrome panel assay with activity outcomes. To be noted: recombinant CYP, pro-luciferin dealkylation, luminescence, p450-cyp3a4; series mostly up to 57.1 µM; activity, negative = inhibition: at the top concentration.
Cytochrome P450 3A4 (Homo sapiens), sequence (P08684 whole entry, looked up): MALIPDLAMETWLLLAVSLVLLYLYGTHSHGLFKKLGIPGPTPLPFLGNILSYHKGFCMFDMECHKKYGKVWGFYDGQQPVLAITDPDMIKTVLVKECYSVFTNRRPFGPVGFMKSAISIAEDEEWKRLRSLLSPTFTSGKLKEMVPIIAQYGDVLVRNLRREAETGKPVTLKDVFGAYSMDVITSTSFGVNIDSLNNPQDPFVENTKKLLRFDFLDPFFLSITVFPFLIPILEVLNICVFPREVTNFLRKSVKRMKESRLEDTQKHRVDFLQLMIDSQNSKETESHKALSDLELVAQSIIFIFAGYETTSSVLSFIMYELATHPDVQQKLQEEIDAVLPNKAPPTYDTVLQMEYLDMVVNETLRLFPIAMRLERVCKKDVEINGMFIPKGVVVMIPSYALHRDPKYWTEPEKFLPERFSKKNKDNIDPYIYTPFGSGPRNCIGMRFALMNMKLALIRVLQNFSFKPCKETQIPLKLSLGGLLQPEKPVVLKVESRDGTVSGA
Usually AC50 stands for the midpoint of the concentration-response curve, whichever way the signal moves. `O=C(c1ccncc1)N1CCC2(CC1)CN(Cc1ccccc1)C2`: the AC50 is 20 µM (active).

Take `C[C@@H]1O[C@@H](O[C@H]2C[C@@H](O)[C@]3(CO)[C@@H]4[C@@H](O)C[C@]5(C)[C@H]([C@@H]6COC(=O)C6)CC[C@@]5(O)[C@H]4CC[C@@]3(O)C2)[C@H](O)[C@H](O)[C@@H]1O`: the “activity, negative = inhibition” value is -2.34% (inactive).

Turning to `CCCN(CCC)CCc1c[nH]c2ccc(C(N)=O)cc12`, the “activity, negative = inhibition” value is 11.3% (inactive).

With `C=CCn1c(O)c(C(CC)=NC2CC2)c(=O)[nH]c1=O`, the activity, negative = inhibition was -14.9% [at 2.29 µM] (inactive).

For `COC(=O)[C@@]1(Cc2ccc(F)cc2)[C@H]2c3cc(C(=O)N(C)C)[nH]c3C[C@H]2CN1C(=O)c1ccccc1`, the AC50 is 0.631 µM (active).

Regarding `c1cc2cc(c1)C[n+]1ccc(c3ccccc31)NCc1ccc(cc1)CNc1cc[n+](c3ccccc13)C2`, the “activity, negative = inhibition” value is 11.2% (inactive).

Turning to `C[C@H](CCC(=O)O)[C@H]1CC[C@]2(C)[C@@H]3C(=O)C[C@H]4C(C)(C)[C@@H](O)CC[C@]4(C)[C@H]3C(=O)C[C@@]12C`, the “activity, negative = inhibition” value is -2.04% [at 11.4 µM] (inactive).

With `CN(C)C(=O)Oc1ccc[n+](C)c1`, the “activity, negative = inhibition” value is 0.854% (inactive).

In the case of `O=C(Nc1cccc(F)c1)N1CC2(CCNCC2)C1`, the “activity, negative = inhibition” value was -2.67% (inactive).

Turning to `O=C(O)CP(=O)(O)c1ccc(Cl)cc1`, the “activity, negative = inhibition” value is 8.85% (inactive).

On to `CN(C(=O)Cc1ccc(Cl)c(Cl)c1)[C@@H](CN1CCCC1)c1cccc(OCC(=O)O)c1`, for which the “activity, negative = inhibition” value is -9.59% (inactive).

Turning to `Clc1cc(I)cc(Cl)c1NC1=NCCN1`, the activity, negative = inhibition entry is “inactive”.

`C[C@]1(O)CC[C@H]2[C@@H]3[C@@H](O)CC4=CC(=O)CC[C@@]4(C)[C@H]3CC[C@]21C`: the “activity, negative = inhibition” value was -2.12% [at 11.4 µM] (inactive).

For the compound `COc1cc(CCN)ccc1O`, the activity, negative = inhibition entry was “inactive”.

As for `COC(=O)[C@H]1C(=O)c2ccccc2O[C@@](C(=O)OC)(c2ccccc2)[C@@H]1c1ccccc1`, the AC50 is 3.98 µM (active).

Consider `C[N+]1(C)CCc2cc3c(cc2[C@@H]1[C@@H]1OC(=O)c2c1ccc1c2OCO1)OCO3`, for which the AC50 is 15.8 µM (active).

On to `c1csc(CN2CC3(CCNCC3)C2)n1`, for which the “activity, negative = inhibition” value was -12.1% (inactive).

With `Cc1ccc(N=Nc2c(O)[nH]c(=O)[nH]c2=O)c([N+](=O)[O-])c1`, the “activity, negative = inhibition” value was 14.9% (inactive).

For the compound `CC(=O)c1c(O)c(C)c(O)c(Cc2c(O)c3c(c(C(=O)/C=C\c4ccccc4)c2O)OC(C)(C)C=C3)c1O`, the AC50 was 12.6 µM (active).

In the case of `CCC(=O)O[C@@](Cc1ccccc1)(c1ccccc1)[C@@H](C)CN(C)C`, the AC50 is 5.01 µM (active).

Take `COc1ccc(Cn2c(N)c(C(=O)NCc3ccco3)c3nc4ccccc4nc32)cc1`: the AC50 was 11.2 µM (active).

As to `Clc1cnc(Oc2ccc(Oc3ncc(Cl)cc3Cl)cc2)c(Cl)c1`, the “activity, negative = inhibition” value was -3.91% (inactive).

For the compound `N=C(N)n1cc(/C=N\N=C(N)N)cn1`, the activity, negative = inhibition was -16.6% [at 11.4 µM] (inactive).

Take `NC(=O)c1ccc(C(=O)Nc2ccc([As](=O)(O)O)cc2)cc1`: the activity, negative = inhibition was 8.53% [at 11.4 µM] (inactive).

For `C[C@@H](Cc1ccc(OCC(=O)O)cc1)NC[C@H](O)c1cccc(Cl)c1`, the AC50 was 25.1 µM (active) and inactive.

On to `CC(C)[C@@H]1CN[C@H](C(=O)O)[C@@H]1CC(=O)O`, for which the “activity, negative = inhibition” value was -9.31% (inactive).

With `CCOC(=O)C1=C(C)OC(N)=C(C#N)C12C(=O)N(C)c1ccccc12` (stereo not drawn), the AC50 is 6.31 µM (active).

On to `CCN1C[C@]2(COC(=O)c3ccccc3N3C(=O)C[C@H](C)C3=O)CC[C@H](OC)[C@@]34[C@@H]5C[C@H]6[C@H](OC)[C@H]5[C@](O)(C[C@@H]6OC)[C@@](O)([C@@H](OC)[C@@H]23)[C@@H]14`, for which the activity, negative = inhibition entry is “inactive”.

On to `N[C@H](Cn1ccc(=O)[nH]c1=O)C(=O)O`, for which the “activity, negative = inhibition” value is -12.2% (inactive).

Regarding `CN1CCc2cc3c(cc2[C@@H]1[C@@H]1OC(=O)c2c1ccc1c2OCO1)OCO3`, the AC50 is 0.794 µM (active).

For `C[C@H]1CC[C@@]2(NC1)O[C@@H]1C[C@H]3[C@@H]4CC=C5C[C@@H](O)CC[C@]5(C)[C@@H]4CC[C@]3(C)[C@@H]1[C@@H]2C`, the activity, negative = inhibition is 5.49% [at 25.6 µM] (inactive).

With `C[C@@H]1[C@@H](C)N1C[C@H](O)Cn1ccnc1[N+](=O)[O-]` (stereo partly drawn), the activity, negative = inhibition is -14.6% [at 11.4 µM] (inactive).

As to `Clc1ccc(C(c2ccc(Cl)cc2)n2cc[n+](C[C@@H](OCc3ccc(Cl)cc3Cl)c3ccc(Cl)cc3Cl)c2)cc1`, the AC50 was 15.8 µM (active).

For `Nc1ncnc2c1ncn2[C@@H]1O[C@@H](COP(=O)(O)CP(=O)(O)OP(=O)(O)O)[C@H](O)[C@@H]1O`, the “activity, negative = inhibition” value is -7.46% (inactive).

As for `[N-]=[N+]=NCC(=O)c1c[nH]c(=O)[nH]c1=O`, the activity, negative = inhibition was 17.4% [at 11.4 µM] (inactive).

As for `CN(C)C(=O)Oc1cccc([N+](C)(C)C)c1`, the “activity, negative = inhibition” value was -6.77% (inactive).

For `CS(=O)(=O)Nc1ccc(Cc2noc(-c3ccc4[nH]cc(CCN)c4c3)n2)cc1`, the AC50 was 15.8 µM (active).

As for `CC(C)CN1CC2(CCN(C(=O)c3ccncc3)CC2)C1`, the “activity, negative = inhibition” value was -28.2% (inactive).

With `O=C(Nc1ccc(Cl)cc1C(=O)c1ccccc1Cl)c1ccco1`, the “activity, negative = inhibition” value is -25.6% (inactive).

For the compound `N[C@H](C(=O)O)c1cc(=O)[nH]o1`, the “activity, negative = inhibition” value was -5.66% (inactive).

Take `CCCN1CCO[C@@H]2c3cc(O)ccc3OC[C@H]21`: the activity, negative = inhibition entry was “inactive”.

Turning to `Nc1nc(N)c(Cn2ccnc2)c(=O)[nH]1`, the activity, negative = inhibition is -3.48% [at 11.4 µM] (inactive).

Regarding `C[N+]1(C)[C@@H]2CC(OC(=O)[C@@H](CO)c3ccccc3)C[C@@H]1[C@H]1O[C@H]12` (stereo partly drawn), the activity, negative = inhibition is 2.59% [at 11.4 µM] (inactive).

With `c1ccc(CCN2CCCCCC2)nc1`, the “activity, negative = inhibition” value was -14.2% [at 11.4 µM] (inactive).

Consider `CN1C(=O)C(C2c3ccccc3C(=O)N2Cc2ccc([N+](=O)[O-])cc2)C(=O)N(C)C1=O` (stereo not drawn), for which the activity, negative = inhibition is -20.1% [at 11.4 µM] (inactive).

With `Oc1ccc([C@H](O)[C@@H]2CCCCN2)cc1O`, the activity, negative = inhibition is -7.28% [at 11.4 µM] (inactive).

Regarding `C[C@@H]1OC=C2[C@@H](O)[C@H]3O[C@H]3C(=O)[C@@]23[C@H]1[C@H]1C2=C([C@@H](O)[C@H]4O[C@@H]4C2=O)[C@@H]3O[C@@H]1C`, the “activity, negative = inhibition” value was -18.6% [at 11.4 µM] (inactive).

For `C=C[C@]12CN(C)[C@H]3C1[C@@]1(C(=O)Nc4ccccc41)[C@H]1C[C@H]2[C@H]3CO1`, the activity, negative = inhibition was -22.4% [at 25.6 µM] (inactive).

Source of the values: PubChem BioAssay AID1851 (National Center for Advancing Translational Sciences (NCATS), 2009).
